# From PubChem
# This is a sample that favours compounds with a hit; in the whole collection about 0.88% have one here.
# ERG-DNA inh = blocks human ERG Ets domain binding to DNA; fluorescence polarization, His-ERG Ets domain / labelled DNA; Potency, µM (doses to about 76.9 µM), actives largely listed as inhibitors; 0.028% of 370,000 active; active = well fitted inhibition curve with a large enough effect in the polarisation, with a control signal flat; inconclusive = small, poorly fitted or top-dose-only effect, or effect the other way, or a change in a side signal; inactive = no such curve, though single readings can be large or run the other way; the % refers to the polarisation;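 also: polarization taken with two DNA probes labelled with fluorescein and Texas red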
# Target sequence (P11308 whole entry, looked up, the tested form may be a part): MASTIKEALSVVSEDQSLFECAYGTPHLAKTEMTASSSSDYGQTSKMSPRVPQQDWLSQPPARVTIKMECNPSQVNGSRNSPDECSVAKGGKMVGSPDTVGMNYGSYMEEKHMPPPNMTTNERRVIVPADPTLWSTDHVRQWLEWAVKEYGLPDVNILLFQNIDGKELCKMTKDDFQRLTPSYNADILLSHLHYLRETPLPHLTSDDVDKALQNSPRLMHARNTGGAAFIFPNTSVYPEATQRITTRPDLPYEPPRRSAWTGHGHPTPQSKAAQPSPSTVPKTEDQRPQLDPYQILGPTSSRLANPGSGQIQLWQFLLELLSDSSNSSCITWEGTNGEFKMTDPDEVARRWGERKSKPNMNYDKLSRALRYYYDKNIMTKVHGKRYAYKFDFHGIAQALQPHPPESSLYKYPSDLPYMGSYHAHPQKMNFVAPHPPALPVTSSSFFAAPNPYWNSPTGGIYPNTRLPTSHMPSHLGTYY
#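 His-tagged ERG Ets domain (1 uM in the protein solution; 300mM KCl, 50mM Tris-HCl, 1mM EDTA, 1mM DTT, pH 7.5) received compound, then a probe mix of 5 nM fluorescein-DNA and 100nM Texas-615-DNA. Fluorescence polarization was read for both dyes.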
# BLM helicase inh = blocks DNA unwinding by human BLM helicase; P54132; AID 2528; 0.2% of 350,000 active; Potency, µM (highest dose often 56.1 µM), most hits filed as inhibitors; recombinant BLM DNA unwinding, fluorescence dequenching; also: nearly all actives have a fitted effect of over 35% in size
# APEX1 inh = blocks human APE1 abasic DNA cleavage; AID 2517; Potency, µM (top dose mostly 65.8 µM), actives largely listed as inhibitors; 0.35% of 350,000 active; recombinant APE1, TAMRA/BHQ-2 abasic DNA cleavage fluorescence; also: nearly all actives have a fitted effect of over 55% in size
#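 Activity was derived from the fluorescence gain between first and third kinetic reads (60 s intervals, ex 525/em 598 nm) after 50 nM THF-abasic TAMRA/BHQ-2 duplex was added to 0.75 nM APE1 preincubated 15 min with compound.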
# RECQ1 inh-1 = blocks DNA unwinding by human RECQ1; P46063; RECQ1 DNA unwinding, red fluorescence kinetic read; Potency, µM (series often up to 57.3 µM), most hits filed as inhibitors; 0.54% of 240,000 active; AID 2549; also: nearly all actives have a fitted effect of over 30% in size
#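 50 nM RECQ1T1 preincubated 15 min with compound in Tris pH 8.0 buffer with MgCl2, DTT, Tween-20 and 2.5 ug/ml poly(dI-dC); started with 200 nM TAMRA/BHQ-2 forked duplex and 2 mM ATP. Unwinding read as fluorescence (525/598 nm), two reads 2 h apart.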
# KAT2A inh = inhibitors of human GCN5L2 histone acetyltransferase; Q92830; GCN5L2 HAT assay, ThioGlo1 CoA-SH fluorescence; AID 504327; 0.21% of 390,000 active; Potency, µM (titrated, usually from 58.9 µM), hits mostly inhibitors
#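 qHTS, 1536-well. 20nM enzyme, pH 7.5 HEPES/EDTA/Tween-20 buffer; 15 min compound preinc., RT. Start: 75uM H3(1-25), 70uM AcCoA, 50uM ThioGlo1. Read Ex340/Em540 at t=0 (autofluorescence flag) and t=20 min.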
# WRN inhibitor = WRN helicase (human) inhibition | WRN helicase unwinding, fluorescent forked duplex, kinetic | Potency, µM (highest dose often 114 µM), actives largely listed as inhibitors | 0.46% of 360,000 active | Q14191; also: nearly all actives have a fitted effect of over 55% in size
#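 Primary qHTS, 1536-well format. 20 nM WRN + compound, 15 min RT; start with 100 nM forked fluorophore/quencher duplex, 2 mM ATP (final); kinetic read ex 525/em 598 nm.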
# RECQ1 conf = confirmation of human RECQ1 helicase inhibitors | shares compounds with RECQ1 inh-1 | RECQ1 helicase DNA unwinding, fluorescence | Potency, µM (titrated, usually from 229 µM), usual class: inhibitors | 28% of 610 active | AID 2708; also: nearly all actives have a fitted effect of over 45% in size
# RECQ1 ADP FP = displaces ADP in a fluorescence polarization counter-screen for RECQ1 hits; ADP fluorescence polarization displacement counterscreen; AID 2711; Potency, µM (titrated, usually from 228 µM), most hits filed as inhibitors; 27% of 530 active; shares compounds with RECQ1 inh-1; also: nearly all actives have a fitted effect of over 45% in size
# RECQ1 inh-2 = confirmation of human RECQ1 helicase inhibitors | shares compounds with RECQ1 inh-1 | recombinant RECQ1 DNA unwinding, red fluorescence | Potency, µM (highest dose often 119 µM), actives largely listed as inhibitors | 15% of 1,100 active | AID 504841; also: nearly all actives have a fitted effect of over 50% in size
# Numbers stand for hits; . = inactive; ? = inconclusive; / = no result given; [ ] = another dose, or the depositor's remark. Unless noted, calls follow the shape of the dose curve; as a rule, active = well fitted curve in the direction sought with a large enough effect; inconclusive = small, poorly fitted or top-dose-only effect, or another doubt; inactive = no such curve, though single readings can be large; an effect the other way counts as inactive or inconclusive.
SMILES,ERG-DNA inh,BLM helicase inh,APEX1 inh,RECQ1 inh-1,KAT2A inh,WRN inhibitor,RECQ1 inh-2,others
CCOc1cc(C(=O)N/N=C/c2cn(-c3ccccc3)nc2-c2cc3ccccc3o2)cc(OCC)c1OCC,.,/,/,/,/,.,/,
O=C(/C=C/c1ccco1)Nc1ccc(C(=O)N2CCOCC2)cc1,.,.,.,?,.,.,.,
COCCOC(=O)c1c(NC(=O)CN2CCc3ccccc32)sc(C(N)=O)c1C,.,.,.,20µM,.,.,.,
Cc1cccc(-c2csc(N3CCC(C(N)=O)CC3)n2)c1,/,/,.,/,/,/,/,
COc1ccc(C2=Nn3c(nnc3-c3ccccc3OC)SC2)cc1OCC1CC1,/,/,.,/,.,/,/,
CCn1c(SCc2nnc(-c3ccccc3)o2)nnc1-c1ccc(S(=O)(=O)N2CCCC2)cc1,.,.,.,.,.,.,/,
CC(NC(=O)/C(=C/c1ccc2c(c1)OCO2)NC(=O)c1cccc([N+](=O)[O-])c1)C(=O)O (centres undefined),.,.,.,.,.,.,/,RECQ1 conf=.;RECQ1 ADP FP=.
Cc1cc(C(=O)CSc2nnc(-c3cccnc3)n2-c2ccccc2F)c(C)n1CC1CCCO1 (centres undefined),.,.,?,35µM,.,.,.,
COc1cccc2c1C(=O)c1c(O)c3c(c(O)c1C2=O)C[C@@](O)(C(=O)CO)C[C@@H]3OC1C[C@@H](N)[C@H](O)[C@H](C)O1 (some centres undefined),/,28.2µM,10µM,15.8µM,.,/,/,RECQ1 ADP FP=0.398µM
CCN(CC)C(=O)CC(c1ccc(OC)cc1)c1c(OC)cc(OC)c2c(-c3ccccc3)cc(=O)oc12 (centres undefined),/,.,?,20µM,/,/,?,
COc1ccc2[nH]c(=O)c(-c3nnn(-c4ccccc4)n3)cc2c1,.,.,.,.,.,.,/,
CCN(CC)S(=O)(=O)c1ccc2c(c1)N(CC(=O)NCc1ccc(F)cc1)C(=O)CO2,.,.,/,/,.,/,/,
O=S(=O)(c1ccc(-c2nnc(SCc3nnc(-c4ccccc4)o3)o2)cc1)N1CCCC1,.,.,.,.,.,.,/,RECQ1 conf=.;RECQ1 ADP FP=.
COc1ccc2c(c1)cc(C(O)c1ccccn1)n2S(=O)(=O)c1ccccc1 (centres undefined),.,.,?,.,.,.,/,
O=c1[nH]c2cc3c(cc2cc1CN(Cc1cccs1)Cc1nnnn1Cc1ccco1)OCCO3,.,.,39.8µM,?,.,?,.,
CCOC(=O)c1cc2c(ccn2C)n1Cc1ccccc1C,/,.,.,28.2µM,.,.,?,
O=C(COc1ccccc1[N+](=O)[O-])N/N=C/C=C/c1ccco1,.,?,.,.,.,.,/,
CCOC(=O)c1ccc2c(c1)nc(SCC(=O)c1cc3ccccc3o1)n2CC,?,.,.,?,.,.,?,
Oc1ccc(Nc2nc(-c3ccc4ccccc4c3)cs2)cc1,/,.,.,.,.,/,/,
CC[C@@H](C)CCCCC(=O)N[C@H](CCN)C(=O)N[C@@H](C(=O)N[C@H](CCN)C(=O)N[C@@H]1CCNC(=O)C([C@@H](C)O)NC(=O)[C@@H](CCN)NC(=O)[C@@H](CCN)NC(=O)[C@@H](CC(C)C)NC(=O)[C@@H](Cc2ccccc2)NC(=O)[C@@H](CCN)NC1=O)[C@@H](C)O (some centres undefined),/,/,.,/,/,/,/,
Cc1ccccc1NS(=O)(=O)c1ccc(Br)s1,.,.,/,/,.,/,/,
CCCC1=C/C(=C/c2ccc(-c3ccccc3OC)o2)C(=O)O1,.,.,.,22µM,.,.,/,RECQ1 conf=?
COc1cc(OC)c(C2Nc3ccccc3-c3nnc(SCc4ccccc4)nc3O2)cc1OC (centres undefined),.,.,/,/,.,/,/,
O=C([C@@H]1CCCN1C1=NS(=O)(=O)c2ccccc21)N1CCN(c2ccccc2)CC1,/,/,/,/,/,.,/,
O=C1OCCN1C(=O)[C@H]1[C@H](c2ccccc2)C(c2ccccc2)=NN1c1ccc(Br)cc1,.,.,.,.,?,.,/,
SMILES,ERG-DNA inh,BLM helicase inh,APEX1 inh,RECQ1 inh-1,KAT2A inh,WRN inhibitor,RECQ1 inh-2,others
O=C(O)CN=C1CC(c2ccccc2)CC(=O)/C1=C(/O)CCCN1C(=O)c2ccccc2C1=O (centres undefined),.,.,.,.,.,.,/,RECQ1 conf=?;RECQ1 ADP FP=.
Cc1ccc(C2c3c(oc4ccccc4c3=O)C(=O)N2c2nnc(C)s2)cc1 (centres undefined),.,.,/,/,.,/,/,
CCc1cc(=O)oc2c3c(cc(OCC(=O)NCCC(=O)O)c12)OC(C)(C)CC3,.,.,.,/,?,.,/,
COc1ccc(S(=O)(=O)Nc2cccc(S(=O)(=O)N3CCCCCC3)c2)cc1,.,.,.,.,.,.,/,
COC(=O)C1=C[C@@H](C(=O)OC)C2C3=C(C(=O)[C@@]2(C)NC(=O)c2ccccc2)[C@H](C)[C@@H]2C(=O)NC(=O)[C@@H]2[C@@H]3C1 (some centres undefined),/,.,.,.,/,/,/,
CCCCn1c(=O)c2oc3ccccc3c2n(Cc2ccc(C)cc2)c1=O,.,.,/,/,.,/,/,
CC(C)(C)n1ncc2c(=O)n(Cc3ccc(F)cc3Cl)cnc21,/,/,.,/,/,/,/,
O=C(CN1CCN(c2ccc(O)cc2)CC1)Nc1cc(S(=O)(=O)N2CCCC2)ccc1Cl,.,.,.,13µM,.,.[11.6 µM],.,RECQ1 conf=.;RECQ1 ADP FP=.
C=CCNC(=O)CSc1nc2cc(C(=O)OCC)ccc2n1CC,.,.,.,.,.,.,/,
